Calls of active or inactive are those of the source. Unless noted, the rule behind the calls is not given here.
What was measured:
[1] = HepG2 liver cancer cell viability effects, profiling panel, resazurin fluorescence, 24 h, PK04 Diversity Set (AID 1172); conditions: higher = more signal
[2] = basal S. cerevisiae growth modulation, no modifier, primary screen, OD600, strain BY4716, 24 h, basal condition (AID 1173); conditions: OD600, 24 h, higher = more signal, called active from +8 up or from −8 down
[3] = MM1S myeloma cell viability, profiling panel, resazurin fluorescence, basal, 24 h, PK04 Diversity Set (AID 1174); conditions: higher = more signal, called active from +8 up or from −8 down;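 note: MM1S multiple myeloma cell line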
[4] = molecular target: Dihydroorotate dehydrogenase (quinone), mitochondrial (Plasmodium falciparum (isolate 3D7)) (UniProt Q08210); assay: PfDHODH enzyme inhibitors, primary screen, biochemical, C-terminal His tag, absorbance 600 nm (AID 1175); conditions: DCIP absorbance 600 nm, higher = more signal, called active from +8 up or from −8 down;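 note: recombinant parasite enzyme with a five histidine tag at its C terminus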
[5] = S. cerevisiae RM11-1a growth modifiers, primary screen, strain RM11-1a, OD600, basal, 24 h (AID 1177); conditions: OD600, 24 h, higher = more signal, called active from +8 up or from −8 down;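 note: cultures grown under basal conditions with no added stressor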
[6] = E. coli acrAB mutant growth effects, primary screen, E. coli filamentation inducers, strain DRC39, OD650, 24 h (AID 1178); conditions: higher = more signal, called active from +8 up or from −8 down;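 note: growth measured as culture turbidity by optical density at 650 nm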
[7] = E. coli acrAB mutant growth effects, primary screen, E. coli filamentation inducers, strain DRC39, OD650, 48 h (AID 1179);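 note: screen aims at cell division blockers that make cells filament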; conditions: E. coli DRC39 delta-acrAB growth, higher = more signal, called active from +8 up or from −8 down
[8] = RPMI8226 myeloma cell viability, profiling panel, resazurin fluorescence, basal, 24 h, PK04 Diversity Set (AID 1180); conditions: higher = more signal;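 note: RPMI8826 multiple myeloma cell line at 5000 cells per well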
[9] = molecular target: E3 ubiquitin-protein ligase XIAP (Homo sapiens) (UniProt P98170); assay: XIAP binders, primary screen, biophysical, small-molecule microarray, fluorescence 635 nm (AID 1181); conditions: small-molecule microarray binding, higher = more signal;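 note: score merges 667 nm emission and signal to noise over triplicate slides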
[10] = system: XIP peptide (Xip251-270) binding; assay: small-molecule binders of XIP peptide, primary screen, biochemical, small-molecule microarray, fluorescence 635/667 nm, 0.1 µg/mL protein (AID 1182); conditions: fluorescent protein binding, 635 nm, higher = more signal, called active from +8 up or from −8 down
XIP peptide (Xip251-270) = assay: small-molecule binders of XIP peptide, primary screen, biochemical, small-molecule microarray, fluorescence 635/667 nm, 0.5 µg/mL protein (AID 1183); conditions: small-molecule microarray binding, fluorescence 635 nm; higher = more signal
[11] = Plasmodium falciparum growth inhibition, primary screen, strain 3D7, DAPI fluorescence, 100 nL (AID 1184);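 note: parasites grown inside human red blood cells in medium with human serum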; conditions: P. falciparum 3D7 growth, 3 d, higher = more signal
[12] = molecular target: Homeobox protein Hox-A13 (Mus musculus) (UniProt Q62424); assay: inhibitors of HoxA13-DNA binding, primary screen, biochemical, fluorescence polarization, labeled oligonucleotide (AID 1185); conditions: 15 min, higher = more signal, called active from +8 up or from −8 down
[13] = inhibitors of hydroxyurea-induced Chk1 phosphorylation, primary screen, imaging, HeLa, phospho-Chk1 antibody, percent positive cells (AID 1186); conditions: hydroxyurea-induced phospho-Chk1 immunofluorescence imaging, higher = more signal
[14] = inhibitors of hydroxyurea-induced Chk1 phosphorylation, primary screen, imaging, HeLa, phospho-Chk1 nuclear intensity (AID 1187); conditions: hydroxyurea-induced phospho-Chk1 immunofluorescence imaging, higher = more signal

Chain of E3 ubiquitin-protein ligase XIAP (Homo sapiens) (P98170 whole entry, looked up): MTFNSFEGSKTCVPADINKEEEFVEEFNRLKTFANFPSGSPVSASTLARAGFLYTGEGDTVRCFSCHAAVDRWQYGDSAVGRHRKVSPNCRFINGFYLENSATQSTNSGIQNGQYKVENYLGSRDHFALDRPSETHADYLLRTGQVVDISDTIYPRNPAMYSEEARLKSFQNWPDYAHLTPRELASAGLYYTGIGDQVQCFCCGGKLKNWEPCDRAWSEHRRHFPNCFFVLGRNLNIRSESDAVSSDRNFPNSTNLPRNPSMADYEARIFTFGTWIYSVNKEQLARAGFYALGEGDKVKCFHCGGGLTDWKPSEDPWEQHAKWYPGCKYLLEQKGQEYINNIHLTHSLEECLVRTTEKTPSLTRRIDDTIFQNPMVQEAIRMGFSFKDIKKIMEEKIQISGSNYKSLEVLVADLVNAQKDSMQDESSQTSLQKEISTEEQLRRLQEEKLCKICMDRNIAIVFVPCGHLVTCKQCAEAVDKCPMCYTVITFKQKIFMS
Chain of Dihydroorotate dehydrogenase (quinone), mitochondrial (Plasmodium falciparum (isolate 3D7)) (Q08210 whole entry, looked up): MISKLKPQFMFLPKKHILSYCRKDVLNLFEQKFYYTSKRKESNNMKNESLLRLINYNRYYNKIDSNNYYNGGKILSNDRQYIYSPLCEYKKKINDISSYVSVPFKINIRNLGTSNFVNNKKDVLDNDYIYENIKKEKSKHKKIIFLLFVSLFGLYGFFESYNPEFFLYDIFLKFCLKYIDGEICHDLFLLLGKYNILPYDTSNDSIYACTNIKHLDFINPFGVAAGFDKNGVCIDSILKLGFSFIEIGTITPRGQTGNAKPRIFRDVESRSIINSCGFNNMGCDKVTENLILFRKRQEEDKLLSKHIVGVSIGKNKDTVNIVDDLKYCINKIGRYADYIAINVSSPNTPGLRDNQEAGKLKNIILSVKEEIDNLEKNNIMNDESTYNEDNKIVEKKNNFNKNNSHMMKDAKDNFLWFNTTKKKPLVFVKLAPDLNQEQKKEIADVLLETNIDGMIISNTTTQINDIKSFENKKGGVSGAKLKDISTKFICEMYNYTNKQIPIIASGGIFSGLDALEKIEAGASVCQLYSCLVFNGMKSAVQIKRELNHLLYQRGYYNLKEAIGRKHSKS
Chain of Homeobox protein Hox-A13 (Mus musculus) (Q62424 whole entry, looked up): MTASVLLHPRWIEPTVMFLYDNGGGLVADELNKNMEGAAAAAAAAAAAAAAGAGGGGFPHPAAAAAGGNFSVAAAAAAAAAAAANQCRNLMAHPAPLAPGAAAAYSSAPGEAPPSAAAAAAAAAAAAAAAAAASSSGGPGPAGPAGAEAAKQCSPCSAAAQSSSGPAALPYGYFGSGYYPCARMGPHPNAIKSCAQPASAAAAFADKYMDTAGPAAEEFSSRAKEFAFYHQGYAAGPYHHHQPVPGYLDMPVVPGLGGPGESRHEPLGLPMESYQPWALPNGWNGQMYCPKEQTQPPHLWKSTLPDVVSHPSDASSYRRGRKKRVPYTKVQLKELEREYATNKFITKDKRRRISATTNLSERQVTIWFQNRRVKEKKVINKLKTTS

| Structure (SMILES) | z-score [1] | z-score [2] | z-score [3] | composite z-score [4] | z-score [5] | z-score [6] | z-score [7] | z-score [8] | composite z-score [9] | composite z-score [10] | composite z-score (XIP peptide (Xip251-270)) | z-score [11] | z-score [12] | z-score [13] | z-score [14] |
| --- | --- | --- | --- | --- | --- | --- | --- | --- | --- | --- | --- | --- | --- | --- | --- |
| C/C(=N\O)C(=O)NCCCCCNC(=O)OCc1ccccc1 | 1.09 | -2.13 (inactive) | -0.158 (inactive) | -0.4 (inactive) | -0.608 (inactive) | 2.59 (inactive) | 1.43 (inactive) | 0.73 | -0.258 | 0.759 (inactive) | 0.58 | 0.574 | -0.408 (inactive) | -0.103 (inactive) | -0.394 (inactive) |
| [N-]=[N+]=NCc1ccccc1C[C@]1(C(N)=O)N=C(c2ccc(OCCCO)cc2)O[C@H]1c1ccccc1CN=[N+]=[N-] | -0.668 | -3.26 (inactive) | -1.04 (inactive) | -2.42 (inactive) | -3.31 (inactive) | 2.63 (inactive) | 0.258 (inactive) | -1.46 | 0.0685 | 1.04 (inactive) | -0.285 | -2.29 | 1.67 (inactive) | -0.442 (inactive) | -0.427 (inactive) |
| CCN1C(C)=C(C(=O)OC)[C@@H](c2ccccc2)N2C(=O)[C@@]3(C(=O)OC)O[C@@]12[C@@H]1C(=O)N(C)C(=O)[C@@H]13 | 0.976 | -0.684 (inactive) | 0.947 (inactive) | 1.18 (inactive) | 0.335 (inactive) | -0.234 (inactive) | -0.992 (inactive) | 1.09 | -0.0454 | 1.38 (inactive) | 0.87 | -0.138 | -0.663 (inactive) |  |  |
| CN1CCC(CCCO)=CC1C1CC1 (stereo not drawn) | 0.413 | -0.821 (inactive) | 1.18 (inactive) | -1.13 (inactive) | -1.57 (inactive) | 0.887 (inactive) | 0.611 (inactive) | 0.63 | 0.77 | -0.289 (inactive) | -0.5 | -0.548 | -1.63 (inactive) | -0.734 (inactive) | -0.684 (inactive) |
| CCCNC(=O)[C@@]1(Sc2ccc(C)cc2)CC(=O)N(Cc2ccccc2Cl)[C@@H]1c1ccc(CO)cc1 | -0.48 | -0.573 (inactive) | 1.12 (inactive) | -3.67 (inactive) | -2.58 (inactive) | 1.23 (inactive) | 0.337 (inactive) | 1.13 | 0.105 | 0.266 (inactive) | -0.271 | -1.79 | -1.4 (inactive) | -0.423 (inactive) | -0.365 (inactive) |
| C=CCN(C(=O)C1N(c2ccc(CCO)cc2)C(=O)C2C(C(=O)O)C3C=CC21O3)C(C)(C)C (stereo not drawn) | 0.43 | -1.39 (inactive) | 1.06 (inactive) | -0.363 (inactive) | -1.41 (inactive) | 1.44 (inactive) | 0.94 (inactive) | 0.327 | -0.253 | 0.865 (inactive) | -1.52 | -1.71 | 0.729 (inactive) | 0.0293 (inactive) | -0.112 (inactive) |
| O=C(CS)NCCCCCNC(=O)[C@H]1C[C@H]2C(=O)N3CCC[C@H]3C(=O)N2[C@H]1c1ccc(O)cc1 | 0.743 | -1.04 (inactive) | 0.613 (inactive) | -0.581 (inactive) | -0.881 (inactive) | 1.2 (inactive) | 1.34 (inactive) | 1.09 | -0.02 | 0.215 (inactive) | -1.02 | -0.0463 | -3.01 (inactive) | 0.23 (inactive) | 0.426 (inactive) |
| COCC(=C=CC[C@H](O)c1ccc(OCCO)cc1)C[C@H](O)c1ccccn1 | 0.959 | -0.413 (inactive) | 1.33 (inactive) | -0.86 (inactive) | 0.275 (inactive) | 1.74 (inactive) | 1.21 (inactive) | 0.827 | -0.02 | 0.495 (inactive) | -0.246 | -1.14 | -5.63 (inactive) | -0.215 (inactive) | -0.0412 (inactive) |
| COCCOC(=O)N1C(=O)[C@@]2(c3ccccc31)[C@H](C(=O)N1CCc3cc(OC)c(OC)cc3C1)[C@H]1C(=O)O[C@H](c3ccccc3)[C@H](c3ccccc3)N1[C@@H]2c1ccccc1OCCO | 0.223 | 1.03 (inactive) | -0.517 (inactive) | -1.85 (inactive) | -0.446 (inactive) | 0.659 (inactive) | 1.31 (inactive) | 0.673 | -0.042 | 0.227 (inactive) | 0.741 | -1.9 | -0.573 (inactive) | -0.0955 (inactive) | -0.08 (inactive) |
| O=C1c2ccccc2[C@](Cc2ccccc2I)(C(=O)NCc2ccccc2)[C@H](c2ccc(CO)cc2)N1Cc1ccccc1C(F)(F)F | 0.716 | -0.712 (inactive) | 1.32 (inactive) | 0.309 (inactive) | 0.758 (inactive) | 0.0438 (inactive) | 0.0442 (inactive) | 1.21 | -0.17 | 0.696 (inactive) | -1.14 | -0.794 | -1.29 (inactive) | -0.361 (inactive) | -0.331 (inactive) |

Source: PubChem BioAssay
